# Laboratory results taken from PubChem BioAssay (NCI).
# Several values for one entry are separate records, joined by “and”; a condition that tells them apart may be missing. Identical values can stand only once. The panel holds about 83,000 compounds, 20% with a hit somewhere; the sample as a whole holds those more often.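 Plates (96-well) were seeded with cells, treated with compound at one concentration, and incubated for 48 hours before percent growth was determined.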 Activity calls are given as the source filed them.
# Tested on: SK-MEL-28 melanoma
# Assay: NCI-60 one-dose screen, 48 h (100 = growth as untreated, 0 = no growth, -100 = all killed)
# Settings: 10 µM
# Experimental: Growth inhibition of the SK-MEL-28 human tumor cell line is measured as a screen for anti-cancer activity. Cells are grown in 96 well plates and exposed to the test compound for 48 hours. Compounds are tested at a single concentration, which is 10^-5 M for most compounds. The reported endpoint is percent growth (GI% or GIPRCNT), where numbers from 0 - 100% represent growth inhibition, and numbers from -100% - 0 represent cell death. For example, a value of 40 represents 60% growth inhibition. A value of 0 means no net growth occurred over the course of the experiment. A value of -40 indicates 40% of cells at the beginning of the experiment died by the end of the experiment. A value of -100 means all cells are dead at the end of the experiment.
# NCI-60 Human Tumor Cell Lines Screen was performed using the standard one-dose NCI protocol, which is described in more detail at https://dtp.cancer.gov/discovery_development/nci-60/default.htm.
# Compounds with GIPRCNT values below 10 were considered active. Activity score was based on GIPRCNT using the following formula: […]
# Score is 0 for GIPRCNT values of 100 or above, 50 for GIPRCNT values of 0, and 100 for GIPRCNT values of -100.
row,SMILES,growth
1,O=c1ccn2c(n1)OC1CC2OC1COC(c1ccccc1)(c1ccccc1)c1ccccc1 (stereo not given),118% (inactive)
2,S=c1nc[nH]c2nc[nH]c12,114% (inactive)

# Same assay, conditions: 10 µM unless noted
row,SMILES,growth
1,CC(C)=NOC(C)C(=O)O (stereo not given),113% (inactive)
2,O=C1CCC(=O)N1CC1CC2CCC1C2 (stereo not given),109% (inactive) and 103% (inactive)
3,CCCC(=O)OCC(COC(=O)CCC)OC(=O)CCC,108% (inactive)
4,O=C1c2ccccc2CN1c1ccccc1,120% (inactive)
5,O=C(O)/C=C/C=C/c1ccccc1,103% (inactive) and 109% (inactive)
6,NNC(=O)Nc1ccccc1,109% (inactive)
7,CCCCNC(=O)c1ccccc1C,101% (inactive)
8,CCOC(=O)c1ccc(N2C(=O)C(Cl)(c3ccccc3)C2c2ccco2)cc1 (stereo not given),88.3% (inactive)
9,Cc1ccc(C(=O)c2ccc(C)cc2)cc1,111% (inactive) and 106% (inactive)
10,NCCCCCC(=O)O,112% (inactive) and 109% (inactive) and 119% (inactive)
11,Cc1cc(O)c(C(C)C)cc1N=O,110% (inactive) and 113% (inactive)
12,Cc1ccc([N+](=O)[O-])cc1Br,104% (inactive)
13,CCn1c2ccc(N(C)C)cc2c2cc(N(C)C)ccc21,98.9% (inactive)
14,O=c1[nH]c(=O)c2[nH]c(=O)[nH]c2[nH]1,98.9% (inactive)
15,COc1ccc(COC=O)cc1,111% (inactive)
16,CSc1nc(N)c(N)c(N)n1,113% (inactive)
17,Nc1nc(N)c2cc(S(=O)(=O)c3ccccc3)ccc2n1,71% (inactive) and 68.9% (inactive)
18,CCOC(=O)C1=C(C)NC(C)=C(C(=O)OCC)C1,105% (inactive) and 101% (inactive)

row,SMILES,growth
1,COc1ccc(-n2[nH]c3c(cnc4ccccc43)c2=O)cc1,108% (inactive) and 100% (inactive)
2,CCN(CC)CCNC(=O)c1ccc(NCN2C(=O)NC(c3ccccc3)(c3ccccc3)C2=O)cc1,117% (inactive)
3,O=C(O)c1c2c(nc3ccccc13)Cc1ccccc1-2,109% (inactive) and 98.4% (inactive)
4,CN(C)C(=N)N=C(N)N,116% (inactive) and 106% (inactive)
5,COc1cc(NCCCCCCCNC(C)C)c2nccc(C)c2c1,105% (inactive) and 91.4% (inactive)
6,CCN(CC)CCO/N=C1\CC(c2ccc(OC)c(OC)c2)Oc2ccccc21 (stereo not given),107% (inactive)
7,CC(=O)Nc1ccc(OC(C)=O)cc1,82.6% (inactive) and 110% (inactive)
8,O=[N+]([O-])c1ccc(NC(c2ccccc2)c2ccc3cccnc3c2O)cc1 (stereo not given),27.7% (inactive)
9,Nc1ccccc1SC(CC(=O)c1ccccc1)c1cccc([N+](=O)[O-])c1 (stereo not given),96% (inactive) and 102% (inactive)
10,O=C1C=CC[C@H](/C=C/c2ccccc2)O1,40.3% (inactive) and -22.5% (active)
11,Cc1c(Cl)c(C)c(Cc2c(C)c(Cl)c(C)c(Cl)c2O)c(O)c1Cl,26.1% (inactive)
12,CN(C)CC(CN(C)C)C(O)c1ccccc1 (stereo not given),105% (inactive)
13,CCOC(=O)C1=CC(=O)CC(C)(C)O1,119% (inactive) and 120% (inactive)
14,COc1ccc(CCO)cc1,111% (inactive)
15,CC1(C)CC(=O)NC1=O,105% (inactive)
16,COc1cc(Cl)ccc1C,112% (inactive)
17,O=[N+]([O-])c1cccc(N=Cc2ccccc2)c1,122% (inactive)
18,Nc1nc(=S)c2[nH]cnc2[nH]1,29% (inactive)

# Same assay, conditions: 50 µM
row,SMILES,growth
1,S=c1nc[nH]c2nc[nH]c12,75.6% (inactive)

# Same assay, conditions: 100 µM
row,SMILES,growth
1,O=c1ccn2c(n1)OC1CC2OC1COC(c1ccccc1)(c1ccccc1)c1ccccc1 (stereo not given),74.3% (inactive)
